Assay results: PubChem BioAssay (NCATS)
Records with an inconclusive call do not appear. Calls of active or inactive are those of the source. The call rests on the fitted dose curve; in most records, active means well fitted cell-killing curve with a large enough effect; inconclusive means small, poorly fitted or top-dose-only effect, or effect the other way; inactive means flat fitted curve, though single readings scatter.

Experiment: MultiTox-Fluor Cytotoxicity Assay - LYMP1-002 - Live Cells (AID 955)
Conditions: LYMP1-002 lymphoblastoid live-cell protease fluorescence viability; series mostly up to 46.1 µM
Text: NIH Chemical Genomics Center [NCGC]
NIH Molecular Libraries Screening Centers Network [MLSCN]
National Institutes of Environmental Health Sciences [NIEHS]
National Toxicology Program [NTP]
We have developed a 1536-well cell-based assay for quantitative high throughput screening (qHTS) against a number of cell lines to determine in vitro cytotoxicity of small molecules. This particular assay uses a human lymphoblastoid cell line (LYMP1-002) purchased from Coriell Institute.
NCGC Assay Protocol Summary:
The MultiTox-Fluor Cytotoxicity Assay (Promega) is a homogeneous method to simultaneously measure the relative number of live and dead cells in culture by detecting changes in cell membrane integrity. There are two fluorogenic peptide substrates in the assay reagent. Viable cells are determined when the cell-permeant substrate (GF-AFC) enters the cell and is cleaved by protease from live cells resulting in liberated fluorophore. This live-cell protease activity restricted to viable cells is proportional to cell number. The dead cells are determined by using fluorogenic cell-impermeant peptide substrate (bis-AAF-R110) which cleaved by dead cell proteases leaking from damaged cell membrane.
Using the MultiTox-Fluor Cytotoxicity Assay, the relative number of live cells was measured in the lymphoblastoid cell line with complete culture medium following compound treatment for 16 hours. The assay was performed in opaque black Kalypsys 1536-well plates. In the screen, tetraoctylammonium bromide was used as positive control. Library compounds were measured for their ability to cause acute toxicity in the cell line, as reflected by a decrease in live cell protease activity, in a concentration-dependent manner. […] AC50 values were determined from concentration-response data modeled with the standard Hill equation.
qHTS protocol for MultiTox-Fluor Cytotoxicity assay
[Step] [Parameter] [Value] [Description]
1. Reagent; 5 uL; 2500 lymphoblastoid cells/well
2. Time; 5 hr; 37 C incubation
4. Controls; 23 nL; Tetraoctylammonium bromide 6.4pM to 92 uM
5. Time; 16 hr; 37 C incubation
6. Reagent; 5 uL; MuliTox-Fluor Assay reagent
7. Time; 60 min; Room Temperature
8. Detection; live-cell fluorescence (Ex/Em=405/510); EnVision plate reader
Keywords: cell viability, cytotoxicity, lymphoblastoid cell line, fluorescence, NTPHTS, NTPHTS_NCGC, NIEHS, EPA, DSSTox, MLSMR, MLSCN, NIH Roadmap, qHTS, NCGC

| Compound | outcome |
| --- | --- |
| ClCBr | inactive |
| C1CCC2CCCCC2C1 (stereo not given) | inactive |
| CCOP(=S)(OCC)Oc1ccc([N+](=O)[O-])cc1 | inactive |
| CCOc1ccc(N)cc1 | inactive |
| Cc1cccc(C#N)c1 | inactive |
| c1nc[nH]n1 | inactive |
| OCC1CO1 (stereo not given) | inactive |
| O=NN(c1ccccc1)c1ccccc1 | inactive |
| BrCCBr | inactive |
| CC(C)(C)OOC(C)(C)C | inactive |
| C=C(Cl)Cl | inactive |
| CCc1cccc(CC)c1N(COC)C(=O)CCl | inactive |
| COc1ccc(C=O)cc1OC | inactive |
| O=C=NC1CCCCC1 | inactive |
| CCOP(=S)(OCC)SCSC(C)(C)C | inactive |
| ClC(Cl)=C(Cl)C(Cl)=C(Cl)Cl | inactive |
| O=C(Cl)C(Cl)(Cl)Cl | inactive |
| C=CCOC(C)=O | inactive |
| O=[N+]([O-])c1ccc(Cl)c(Cl)c1 | inactive |
| COC(=O)NC(=S)Nc1ccccc1NC(=S)NC(=O)OC | inactive |

| Compound | outcome |
| --- | --- |
| C=CC(=C)C | inactive |
| Clc1cccc(C(Cl)(Cl)Cl)n1 | inactive |
| Cc1ccc2ccccc2c1 | inactive |
| CCCOC(=O)c1ccccc1C(=O)OCCC | inactive |
| CNC(=O)O/N=C/C(C)(C)SC | inactive |
| CCCCOC(=O)c1ccccc1C(=O)OCCCC | inactive |
| COc1ccc(N)cc1 | inactive |
| C=CCc1ccc2c(c1)OCO2 | inactive |
| Oc1ccc(Cl)cc1Cl | inactive |
| C/C=C/c1ccc2c(c1)OCO2 | inactive |
| C[C@]12CC[C@H]3[C@@H](CCC4=CC(=O)CC[C@@]43C)[C@@H]1CC[C@@H]2O | inactive |
| CCN(CC)c1ccccc1 | inactive |
| ClC1=C(Cl)C2(Cl)C3C4C=CC(C4)C3C1(Cl)C2(Cl)Cl (stereo not given) | inactive |
| S=C=Nc1cccc2ccccc12 | inactive |
| Brc1ccccc1 | inactive |
| O=S1OCC2C(CO1)C1(Cl)C(Cl)=C(Cl)C2(Cl)C1(Cl)Cl (stereo not given) | inactive |
| ClC(Cl)=C(Cl)Cl | inactive |
| COP(=S)(OC)Oc1ccc([N+](=O)[O-])cc1 | inactive |
| CCCC(=O)Cl | inactive |
| Cc1ccc(O)c(C)c1 | inactive |
